High-throughput results as filed in PubChem BioAssay.
In the library only some 4% were active in any assay of this set; here they are far more common.
TWEAK Fn14 block: TWEAK-Fn14 signaling inhibition. TWEAK-stimulated Fn14 reporter cells, luciferase luminescence, 8 h. inhibition, % at 10 µM. 2% of 360,000 active; in the data active means inhibition above about 50%
TROY signal inh: blocks TROY-dependent signaling in reporter cells; Q293 LMP1-TROYcd NF-kB luciferase reporter, 4 h; inhibition, % at 10 µM; 0.98% of 360,000 active; AID 1347056;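 active means compounds whose plate-normalised and pattern-corrected inhibition of the luciferase reporter signal at the single screening dose is 50% or more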
Peg3 promoter: inhibitors of Peg3 promoter; HeLa PEG-Prom luciferase reporter, luminescence, overnight; inhibition, % at 20 µM; 1.7% of 360,000 active; AID 588405;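 active means inhibition of at least 50% at 20 µM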
CF NFkB block: inhibitors of cystic fibrosis induced NF-kB; KKLEB NF-kB-GFP reporter, PAF-induced, GFP fluorescence overnight; inhibition, % at 5 µM; 0.86% of 360,000 active;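 active means at least 50% inhibition at 5 µM, scaled per plate between neutral and stimulator controls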;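 further: PAF is a Pseudomonas aeruginosa culture filtrate used as stimulus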
HIF-2a block: blocks HIF-2a reporter activity | 786-0 RCC cells HIF-2a reporter, luciferase luminescence, overnight | inhibition, % at 18.8 µM | 0.72% of 360,000 active | AID 624352;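 active means inhibition of the luminescence signal of 40% or more relative to plate controls, in a single-dose primary screen at 18.75 µM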
KKLEB cytotox: counter-screen for CF NF-kB inhibitors: cytotoxicity | KKLEB CF airway cells viability, ATPlite luminescence, overnight; stronger effect = lower value; cells stimulated with P. aeruginosa culture filtrate | activity change (cytotoxicity), % at 5 µM | 0.36% of 360,000 active | AID 602141;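 active means corrected activity change at or below -50% at 5 µM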
A number is an active result.

What do the screens show for `O=C(Nc1nc2c(s1)CN(Cc1ccccc1)CC2)C1CCC1`?
TWEAK Fn14 block: inactive; TROY signal inh: inactive; Peg3 promoter: inactive; CF NFkB block: inactive; HIF-2a block: inactive; KKLEB cytotox: inactive

Results for CCOC(=O)C1=C(C)NC(=O)CC1c1cc2c(cc1Br)OCO2 (centres undefined) ?
TWEAK Fn14 block: 100; Peg3 promoter: inactive; CF NFkB block: inactive; HIF-2a block: inactive; KKLEB cytotox: inactive

Results for CC1=C(C(=O)N2CCCCCC2)CC(CC(=O)NCCN2CCOCC2)C(=O)N1Cc1ccc(C(C)(C)C)cc1 (centres undefined) ?
TWEAK Fn14 block: inactive; TROY signal inh: inactive; HIF-2a block: inactive

How did O=C(N/N=C/c1ccc(F)cc1)c1c(O)c2ccccc2[nH]c1=O do in these assays?
TWEAK Fn14 block: inactive; TROY signal inh: inactive; Peg3 promoter: inactive; CF NFkB block: inactive; HIF-2a block: inactive; KKLEB cytotox: inactive

Results for O=C(Nc1nc2ccc(F)cc2s1)c1cccc(S(=O)(=O)N2CCc3ccccc32)c1 ?
TWEAK Fn14 block: 57; TROY signal inh: inactive; Peg3 promoter: inactive; CF NFkB block: inactive; HIF-2a block: inactive; KKLEB cytotox: inactive

Results for COc1cccc(/C=C2/SC(=S)N(CCCC(=O)Nc3ccc(O)cc3)C2=O)c1 ?
TWEAK Fn14 block: inactive; TROY signal inh: inactive; Peg3 promoter: 99; CF NFkB block: inactive; HIF-2a block: inactive; KKLEB cytotox: inactive

How did C/C(=N\Nc1ccc(C(=O)O)cc1)c1ccc(Br)cc1 do in these assays?
TWEAK Fn14 block: 65.8; TROY signal inh: inactive; Peg3 promoter: inactive; CF NFkB block: inactive; HIF-2a block: inactive; KKLEB cytotox: inactive

How did Cc1ccc(S(=O)(=O)NC(CC(C)C)C(=O)NCCCn2nc(C)cc2C)cc1 (centres undefined) do in these assays?
TWEAK Fn14 block: inactive; TROY signal inh: inactive; Peg3 promoter: inactive; CF NFkB block: inactive; HIF-2a block: inactive; KKLEB cytotox: inactive

How did COc1ccc(C2/C=C\CN(C(=O)c3ccc(C)cc3)[C@H](Cc3ccccc3)C(=O)N2Cc2ccc(F)cc2)cc1 (some centres undefined) do in these assays?
TWEAK Fn14 block: inactive; TROY signal inh: inactive; Peg3 promoter: 70; CF NFkB block: inactive; HIF-2a block: inactive; KKLEB cytotox: inactive

What do the screens show for `N/C(=N\OC(=O)c1cc(Cl)ccc1Cl)c1ccccn1`?
TWEAK Fn14 block: 75; TROY signal inh: inactive; Peg3 promoter: inactive; CF NFkB block: inactive; HIF-2a block: inactive; KKLEB cytotox: inactive

Results for COC(=O)/C=C1\SC(=NC(=O)c2ccc(-c3ccccc3)cc2)NC1=O ?
TWEAK Fn14 block: inactive; TROY signal inh: inactive; Peg3 promoter: inactive; CF NFkB block: inactive; HIF-2a block: inactive; KKLEB cytotox: inactive

What do the screens show for `Cc1ccsc1/C=C/c1ccc2cccc(O)c2n1`?
TWEAK Fn14 block: inactive; TROY signal inh: inactive; Peg3 promoter: 80; CF NFkB block: inactive; HIF-2a block: inactive; KKLEB cytotox: inactive

Results for Cc1ccc(-n2c(C)c(C)c3c(NCCO)ncnc32)cc1 ?
TWEAK Fn14 block: inactive; TROY signal inh: inactive; Peg3 promoter: inactive; CF NFkB block: inactive; HIF-2a block: inactive; KKLEB cytotox: inactive

What do the screens show for `O=C(Nc1ccccc1Cl)c1ccc2c(=O)n3c(nc2c1)CCC3`?
TWEAK Fn14 block: inactive; TROY signal inh: inactive; Peg3 promoter: inactive; CF NFkB block: inactive; HIF-2a block: inactive; KKLEB cytotox: inactive

Results for Cc1c(C(=O)NCc2ccc(C(C)C)cc2)sc(=O)n1Cc1ccc(S(=O)(=O)N(C)C)cc1 ?
TWEAK Fn14 block: 64.1; TROY signal inh: inactive; Peg3 promoter: inactive; CF NFkB block: inactive; HIF-2a block: inactive; KKLEB cytotox: inactive

How did COc1ccc(C)cc1Nc1n[n+](-c2ccccc2)c(-c2ccc(OC)c(OC)c2OC)s1 do in these assays?
TWEAK Fn14 block: inactive; TROY signal inh: inactive; Peg3 promoter: inactive; CF NFkB block: inactive; HIF-2a block: inactive; KKLEB cytotox: inactive

How did Cc1cnc(NC(=O)CCCNC(=O)c2ccc(Cl)cc2)s1 do in these assays?
TWEAK Fn14 block: inactive; TROY signal inh: inactive; Peg3 promoter: inactive; CF NFkB block: inactive; HIF-2a block: inactive; KKLEB cytotox: inactive

Results for c1ccc(-c2ncc3c(ccc4ccccc43)n2)cc1 ?
TWEAK Fn14 block: 83.8; TROY signal inh: 51.1; Peg3 promoter: inactive; CF NFkB block: inactive; HIF-2a block: inactive; KKLEB cytotox: -54.2

Results for C[C@@H]1C[C@H]2[C@@H]3C[C@H](F)C4=CC(=O)C=C[C@]4(C)[C@@]3(Cl)[C@@H](O)C[C@]2(C)[C@H]1C(=O)COC(=O)C(C)(C)C ?
TWEAK Fn14 block: inactive; TROY signal inh: inactive; Peg3 promoter: inactive; CF NFkB block: 69; HIF-2a block: inactive; KKLEB cytotox: inactive

Results for O=C(CNS(=O)(=O)c1ccc(Cl)c(C(F)(F)F)c1)NC1CCCCCC1 ?
TWEAK Fn14 block: inactive; TROY signal inh: inactive; Peg3 promoter: inactive; CF NFkB block: inactive; HIF-2a block: inactive; KKLEB cytotox: inactive

How did CN1CCc2cc3c(c4c2[C@H]1[C@H](O)c1ccccc1-4)OCO3 do in these assays?
TWEAK Fn14 block: inactive; TROY signal inh: inactive; Peg3 promoter: 66; CF NFkB block: inactive; HIF-2a block: inactive; KKLEB cytotox: inactive

What do the screens show for `CC(CNC(=O)c1ccc(OC2CCN(Cc3ccccn3)CC2)cc1)c1ccccc1` (centres undefined)?
TWEAK Fn14 block: inactive; TROY signal inh: inactive; Peg3 promoter: inactive; CF NFkB block: inactive; HIF-2a block: inactive; KKLEB cytotox: inactive

How did Cc1cc(NC(=O)C(C)SCC(=O)OCc2ccc(Cl)cc2Cl)no1 (centres undefined) do in these assays?
TWEAK Fn14 block: inactive; TROY signal inh: inactive; Peg3 promoter: inactive; CF NFkB block: inactive; HIF-2a block: inactive; KKLEB cytotox: inactive

How did CCc1cccc(NC(=O)Cn2cc(C=O)c3ccccc32)c1 do in these assays?
TWEAK Fn14 block: 71.5; TROY signal inh: inactive; Peg3 promoter: inactive; CF NFkB block: inactive; HIF-2a block: inactive; KKLEB cytotox: inactive

How did CC1(C)OC2CC3C4CC=C5CC(O)CCC5(C)C4CCC3(C)C2(C(=O)CO)O1 (centres undefined) do in these assays?
TWEAK Fn14 block: inactive; TROY signal inh: inactive; Peg3 promoter: inactive; CF NFkB block: inactive; HIF-2a block: inactive; KKLEB cytotox: inactive

What do the screens show for `CCCCCNC(=O)C1C(=O)Nc2ccccc2C(=O)N1c1ccc(OC)cc1` (centres undefined)?
HIF-2a block: inactive

How did COc1ccc(C(=O)N/N=C\c2coc3ccc(C)cc3c2=O)cc1 do in these assays?
TWEAK Fn14 block: 54.4; TROY signal inh: inactive; Peg3 promoter: inactive; CF NFkB block: inactive; HIF-2a block: inactive; KKLEB cytotox: inactive

What do the screens show for `CCOC(=O)c1cccc2c1-c1ccccc1/C2=N/O`?
TWEAK Fn14 block: 86.2; TROY signal inh: 50.3; Peg3 promoter: inactive; CF NFkB block: 86.1; HIF-2a block: inactive; KKLEB cytotox: inactive
